Screening data deposited in PubChem BioAssay by The Scripps Research Institute Molecular Screening Center.
The list is not random: actives were taken first. Their share in the collection is about 5.7%.
hgDAF12 agonist: H. glycines DAF-12 receptor agonists, primary screen, cell-based, luminescence, HEK293, GAL4 fusion, UAS-luciferase. Nuclear hormone receptor DAF-12 (Heterodera glycines), GAL4 fusion. 370,000 tested, 1.8% active. HEK293 GAL4-hgDAF12 UAS-luciferase reporter, agonist luminescence; normalized to butyrate control. activation, % at 6.8 µM. AID 687014, 2013;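 active means activation above a cutoff set at the mean of all screened compounds plus 3 SD, cut at about 10% in these data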;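 further: 0% = DMSO wells and 100% = sodium butyrate wells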
AHR act: AHR activators, primary screen, cell-based, luminescence, luciferase reporter, human; Aryl hydrocarbon receptor (Homo sapiens), P35869; AHR-responsive luciferase reporter cells; activation, % at 5 µM; 320,000 tested, 2.5% active; AID 2796, 2010; in the data active means activation above about 47%;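 further: 0% = vehicle wells and 100% = reference agonist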
DAX1 inh-1: DAX1 (NR0B1) inhibitors, primary screen, cell-based, HEK293, Gal4-DAX1, luciferase luminescence; HEK293 Gal4-DAX1 luciferase reporter; inhibition, % at 6.75 µM; 340,000 tested, 0.99% active; AID 504766, 2011;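 active means inhibition above the mean over all tested compounds plus 3 SD, cut at about 4.2% in these data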;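 further: 0% = DAX1-transfected cells with DMSO and 100% = empty-vector control cells with DMSO; inhibition shows as a rise in luminescence from relieved DAX1 repression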
ssDAF-12 act: S. stercoralis DAF-12 nuclear receptor activators, primary screen, cell-based, luminescence, HEK293, GRIP1 co-expression, lit1-tk-luc | Nuclear hormone receptor DAF-12 (Strongyloides stercoralis) | HEK293 ssDAF-12/GRIP1 lit1-tk-luc reporter; % of 3 µM dafachronic acid response | activation, % at 6.8 µM | 370,000 tested, 1% active | AID 652126, 2013;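 active means activation above the mean over all tested compounds plus 3 SD, cut at about 0.9% in these data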;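 further: 0% = DMSO-only wells and 100% = 3 µM delta7-dafachronic acid wells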
DAX1 inh-2: DAX1 (NR0B1) inhibitors on StAR promoter, primary screen, cell-based, luminescence, SF-1 (NR5A1), full-length DAX-1 | 370,000 tested, 1.1% active | AID 652010, 2013 | HEK293T StAR-luciferase reporter, SF-1/DAX-1 repression relief | inhibition, % at 6.8 µM;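 active means inhibition above the mean over all tested compounds plus 3 SD, cut at about 3.6% in these data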;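 further: 0% = DAX-1 cells with DMSO and 100% = cells lacking DAX-1 with DMSO; higher inhibition means more luminescence from relief of DAX-1 repression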
hcDAF-12 act: H. contortus DAF-12 nuclear receptor activators, primary screen, cell-based, luminescence, HEK293, lit1-tk-luc reporter | HEK293 hcDAF-12 lit1-tk-luc reporter; 0% DMSO, 100% Δ7-dafachronic acid | activation, % at 6.8 µM | 370,000 tested, 1.4% active | AID 652067, 2013;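 active means activation above the mean of all tested compounds plus 3 SD, cut at about 5.5% in these data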;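 further: 100% = response to 3 µM Δ7-dafachronic acid high control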
hgDAF12 conf: H. glycines DAF-12 receptor agonists, confirmation, cell-based, luminescence, HEK293, GAL4-LBD fusion; shares compounds with hgDAF12 agonist; HEK293 GAL4-hgDAF12 luciferase reporter, agonist mode; percent of butyrate response; activation, % at 6.8 µM; 3,300 tested, 80% active; AID 743050, 2013;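 active means mean activation over triplicate wells above the hit cutoff derived from the earlier primary screen, cut at about 11% in these data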;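 further: 0% = DMSO low control and 100% = 2 mM sodium butyrate high control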
LXR ag 2: LXR agonists, Gal4 luciferase reporter, confirmation, counter-screen for hgDAF-12 agonist project, cell-based, luminescence, HEK293, H. glycines campaign | shares compounds with hgDAF12 agonist | 24 h | activation, % at 6.8 µM | 3,300 tested, under 10 active;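 active means mean activation of the triplicate above a set limit carried over from the primary screen, none filed active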
* marks the source's active call; other numbers are inactive results; . = not tested or not shown.

SMILES	hgDAF12 agonist	AHR act	DAX1 inh-1	ssDAF-12 act	DAX1 inh-2	hcDAF-12 act	hgDAF12 conf	LXR ag 2
COCCCNC(=O)C[C@H]1C[C@H](C(=O)N2CCCCC2)[C@@]2(C)c3[nH]c4cc(-c5ccco5)ccc4c3CCN2C1=O	-2.2	.	-1.4	-0.7	-0.6	-2.0	.	.
Cc1nc(Nc2ccccc2O)c2oc3ccccc3c2n1	1.1	.	-0.8	-0.7	0.2	1.3	.	.
CN=c1sc2ccccc2n1CC(O)COCc1ccco1 (configuration not stated)	-3.0	10.6	1.2	-1.6	0.1	0.0	.	.
Cn1cc(C2N3CC4(C)CN2CC(C)(C3)C4=O)c2ccccc21 (configuration not stated)	16.0*	6.0	1.9	-1.4	-0.9	-1.3	0.6	0.0
C=CCOc1cccc(/C=C/c2nc3ccccc3c(=O)[nH]2)c1	15.0*	19.6	4.2	1.3*	3.5	4.3	15.5*	0.8
Cc1nc2cc(NC(=O)Nc3ccc(Br)cc3)ccc2o1	13.4*	-0.7	0.8	-0.8	1.1	2.1	9.7	0.7
c1cnc(SCCOc2ccc3c(c2)CCC3)nc1	15.2*	2.2	7.6*	-0.1	3.7*	3.8	17.2*	0.8
CCCN1C(=O)CN(C2CCCCCC2)C(=O)C1c1ccc(C)cc1 (configuration not stated)	1.7	1.5	-0.2	-1.4	-0.8	-1.4	.	.
COc1ccc(C(=O)Nc2c(C)cc(C)cc2C)cc1OC	-1.5	5.0	0.4	-1.8	-0.2	-1.9	.	.
O=C(C=C1SCCS1)/C=C/c1ccco1	14.8*	0.5	0.0	0.2	3.7*	3.6	14.3*	0.7
O=c1c2c(nc3cc(-c4ccccc4)[nH]n13)CCC2	15.0*	31.2	0.2	-0.2	2.5	3.0	13.3*	0.8
CC(=O)c1cccc(NC(=S)NC(=O)c2ccc(C)cc2)c1	15.1*	4.5	-0.2	0.5	4.0*	1.8	15.4*	0.6
CCC(C)NC(=O)c1cnc2n(c1=O)CCS2 (configuration not stated)	0.9	1.1	1.6	-0.6	1.1	1.2	.	.
Cc1ccc(NC(=O)c2ccc(F)cc2)nc1	14.6*	-2.5	0.7	0.0	2.5	1.0	11.7*	0.4
COc1ccc2nc(NC(=O)c3ccc(F)cc3)sc2c1	13.8*	-5.5	4.7*	-0.3	1.8	0.5	12.7*	0.7
COCC(C)Nc1ncnc2c1cnn2-c1ccc(Cl)cc1 (configuration not stated)	17.8*	-7.8	1.0	0.5	4.0*	5.8*	10.7*	1.0
CC(=O)N1N=C(c2ccc(Cl)cc2)OC1(C)C	-0.1	-1.8	-0.6	-0.8	-0.1	-0.3	.	.
COc1ccc(-n2ncc3c(NC(C)C)ncnc32)cc1	18.9*	-6.1	0.0	0.7	3.3	5.4	16.7*	0.9
Cc1cc(C)nc(Nc2ccccc2F)n1	-1.6	-0.8	0.7	-1.2	-0.2	-1.0	.	.
O=C1COc2cccnc2N1	-1.5	17.4	1.5	-1.6	-0.1	-1.1	.	.
COc1ccc(/C=N/Nc2ccc([N+](=O)[O-])cc2)cc1O	16.9*	6.7	7.8*	0.2	2.0	3.3	17.1*	0.7
Cc1ccc(Sc2ncccc2C(=O)NCc2cc([N+](=O)[O-])ccc2O)cc1C	2.2	.	-0.1	-0.7	-1.1	-2.0	.	.
